# ± gives the standard deviation of the averaged measurements.
# System: E. coli BW25113 marRABp lux reporter
# Experiment: promoter activity interaction Z-score (Lux/OD deviation from empty-vector control); higher = stronger promoter induction by the compound
# Procedure: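 E. coli BW25113 (wild type or ΔmarA/ΔsoxS/Δrob) carrying pTU175 luxCDABE promoter reporters was grown in LB in 384-well plates at 37°C with each of 94 compounds at 4 two-fold concentrations, in biological duplicates. Luminescence and OD600 were read every 30 min for 12 h and integrated as AUC over 8 h (0-8 h WT, 1-9 h mutants). Lux AUC was divided by OD AUC; the interaction score is the residual of a Huber robust fit of each promoter against the empty-vector control, then Z-transformed per promoter.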
smiles,measurement,setting,value
NC1CONC1=O (stereo not drawn) [Cycloserine D],promoter activity interaction Z-score,"1 µg/ml, genetic background: wild type",-0.0783 ± 0.12
same,promoter activity interaction Z-score,"1 µg/ml, genetic background: ΔmarA",-0.137 ± 0.057
same,promoter activity interaction Z-score,"1 µg/ml, genetic background: Δrob",-0.172 ± 0.25
same,promoter activity interaction Z-score,"1 µg/ml, genetic background: ΔsoxS",-0.158 ± 0.078
same,promoter activity interaction Z-score,"1.9 µg/ml, genetic background: wild type",-0.121 ± 0.15
same,promoter activity interaction Z-score,"1.9 µg/ml, genetic background: ΔmarA",0.00534 ± 0.14
same,promoter activity interaction Z-score,"1.9 µg/ml, genetic background: Δrob",-0.0886 ± 0.21
same,promoter activity interaction Z-score,"1.9 µg/ml, genetic background: ΔsoxS",0.0634 ± 0.045
same,promoter activity interaction Z-score,"3.8 µg/ml, genetic background: wild type",-0.109 ± 0.06
same,promoter activity interaction Z-score,"3.8 µg/ml, genetic background: ΔmarA",-0.119 ± 0.032
same,promoter activity interaction Z-score,"3.8 µg/ml, genetic background: Δrob",-0.11 ± 0.062
same,promoter activity interaction Z-score,"3.8 µg/ml, genetic background: ΔsoxS",-0.153 ± 0.013
same,promoter activity interaction Z-score,"7.7 µg/ml, genetic background: wild type",-0.273 ± 0.016
same,promoter activity interaction Z-score,"7.7 µg/ml, genetic background: ΔmarA",-0.299 ± 0.099
same,promoter activity interaction Z-score,"7.7 µg/ml, genetic background: Δrob",0.163 ± 0.27
same,promoter activity interaction Z-score,"7.7 µg/ml, genetic background: ΔsoxS",-0.0525 ± 0.2
NC(N)=S [Thiourea],promoter activity interaction Z-score,"4.8 µg/ml, genetic background: wild type",-0.23 ± 0.42
same,promoter activity interaction Z-score,"4.8 µg/ml, genetic background: ΔmarA",-0.11 ± 0.25
same,promoter activity interaction Z-score,"4.8 µg/ml, genetic background: Δrob",-0.246 ± 0.076
same,promoter activity interaction Z-score,"4.8 µg/ml, genetic background: ΔsoxS",-0.231 ± 0.24
same,promoter activity interaction Z-score,"9.5 µg/ml, genetic background: wild type",-0.161 ± 0.13
same,promoter activity interaction Z-score,"9.5 µg/ml, genetic background: ΔmarA",0.055 ± 0.11
same,promoter activity interaction Z-score,"9.5 µg/ml, genetic background: Δrob",-0.0456 ± 0.0082
same,promoter activity interaction Z-score,"9.5 µg/ml, genetic background: ΔsoxS",-0.157 ± 0.14
same,promoter activity interaction Z-score,"19 µg/ml, genetic background: wild type",-0.209 ± 0.12
same,promoter activity interaction Z-score,"19 µg/ml, genetic background: ΔmarA",-0.407 ± 0.02
same,promoter activity interaction Z-score,"19 µg/ml, genetic background: Δrob",-0.154 ± 0.11
same,promoter activity interaction Z-score,"19 µg/ml, genetic background: ΔsoxS",-0.149 ± 0.038
same,promoter activity interaction Z-score,"38.1 µg/ml, genetic background: wild type",-0.45 ± 0.34
same,promoter activity interaction Z-score,"38.1 µg/ml, genetic background: ΔmarA",-0.162 ± 0.17
same,promoter activity interaction Z-score,"38.1 µg/ml, genetic background: Δrob",-0.0285 ± 0.12
same,promoter activity interaction Z-score,"38.1 µg/ml, genetic background: ΔsoxS",-0.0935 ± 0.032
Nc1ccn(C[C@@H](CO)OCP(=O)(O)O)c(=O)n1 [Cidofovir],promoter activity interaction Z-score,"17.4 µg/ml, genetic background: wild type",-0.0416 ± 0.17
same,promoter activity interaction Z-score,"17.4 µg/ml, genetic background: ΔmarA",-0.106 ± 0.11
same,promoter activity interaction Z-score,"17.4 µg/ml, genetic background: Δrob",-0.0241 ± 0.025
same,promoter activity interaction Z-score,"17.4 µg/ml, genetic background: ΔsoxS",0.0975 ± 0.049
same,promoter activity interaction Z-score,"34.9 µg/ml, genetic background: wild type",0.263 ± 0.48
same,promoter activity interaction Z-score,"34.9 µg/ml, genetic background: ΔmarA",-0.336 ± 0.093
same,promoter activity interaction Z-score,"34.9 µg/ml, genetic background: Δrob",0.0475 ± 0.0048
same,promoter activity interaction Z-score,"34.9 µg/ml, genetic background: ΔsoxS",-0.0388 ± 0.24
same,promoter activity interaction Z-score,"69.8 µg/ml, genetic background: wild type",-0.235 ± 0.23
same,promoter activity interaction Z-score,"69.8 µg/ml, genetic background: ΔmarA",-0.157 ± 0.23
same,promoter activity interaction Z-score,"69.8 µg/ml, genetic background: Δrob",-0.0863 ± 0.087
same,promoter activity interaction Z-score,"69.8 µg/ml, genetic background: ΔsoxS",0.0268 ± 0.12
same,promoter activity interaction Z-score,"139.6 µg/ml, genetic background: wild type",0.0629 ± 0.086
same,promoter activity interaction Z-score,"139.6 µg/ml, genetic background: ΔmarA",-0.277 ± 0.08
same,promoter activity interaction Z-score,"139.6 µg/ml, genetic background: Δrob",0.278 ± 0.14
same,promoter activity interaction Z-score,"139.6 µg/ml, genetic background: ΔsoxS",0.18 ± 0.28

# Reference: the supplement of paper PMC12282887
